PubChem BioAssay AID1117319 (Southern Research Institute, 2015)
Several values for one entry are separate records, joined by “and”; a condition that tells them apart may be missing. Identical values can stand only once. The campaign covered roughly 260,000 compounds. About 1,500 (0.58%) were called active. Inconclusive results (about 5%) are left out.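 How the source made its calls: active means inhibition above a set limit at one or more doses, reproduced on every date tested; inconclusive means results disagree between test dates, or hit never tested in dose response; inactive means the rest.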 Not all results are given here. Measured potencies and affinities stand elsewhere.

molecular target: Virion infectivity factor (Human immunodeficiency virus type 1 group M subtype B (isolate BH10)) + Virion infectivity factor (Human immunodeficiency virus type 1 group M subtype B (isolate BRU/LAI)) + Virion infectivity factor (Human immunodeficiency virus type 1 group M subtype B (isolate PCV12)) + Virion infectivity factor (Human immunodeficiency virus type 1 group M subtype B (isolate HXB2)) + DNA dC->dU-editing enzyme APOBEC-3G (Homo sapiens) (UniProt P69720+P69721+P69722+P69723+Q9HC16); assay: HIV-1 Vif–A3G interaction blockers – biochemical, TR-FRET, GST-Vif 1-94, biotin-A3G peptide, dose response retest, primary screen (AID 1117319); details: TR-FRET GST-Vif / biotin-A3G peptide binding; hits give high values;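 further: Vif residues 1-94 fused to GST binding biotinylated APOBEC3G peptide 110-148; 0% = full assay without inhibitor and 100% = GST in place of GST-Vif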

inhibition, inactive:
CCn1c(C(=O)O)c(S(=O)(=O)c2ccc(Cl)cc2)c2ccccc21 -1.5%
Nc1nnc(SCC(=O)OCc2ccccc2)s1 11.6%
COc1ccc(CCNC(=O)CN2C(=O)NC(c3ccccc3)(c3ccccc3)C2=O)cc1 2.71%
COc1ccc(-c2csc(N(CCc3ccccc3)C(=O)COc3ccccc3)n2)cc1 -2.24%
O=C1CC(c2ccccc2)NC(=S)N1 (stereo not given) 0.02%
Cc1ccc(/C=c2\sc3n(c2=O)CN(c2cccc(Br)c2)CN=3)o1 27.7%
Cc1onc(-c2ccccc2)c1C(=O)N1CCN(c2ccc([N+](=O)[O-])cc2)CC1 -0.35%
O=C1N(Cc2cccc(Cl)c2)C[C@@H]2C[C@@H](c3c[nH]c4ccccc34)N3CCC[C@@]123 0.3%
Cc1ccc(C(=O)OCC(=O)NCc2ccccc2)cc1S(=O)(=O)N1CCCCC1 -8.21%
Cn1c(N2C(=O)CC(Cc3ccccc3)C2=O)nc2ccccc21 (stereo not given) -1.11%
O=C1NC(=O)C(=Cc2ccco2)S1 -2.41%
O=C1NC(=S)SC1=Cc1ccccc1Cl 1.68%
Cc1sc2ncn(-n3c(C)ccc3C)c(=O)c2c1C 5.69%
COc1ccccc1-n1c(CNC(=O)c2ccco2)nnc1SCC(=O)Nc1ccc(F)cc1 -4.03%
O=c1[nH]c(=S)[nH]c2nccnc12 -0.53%
Cc1nc2[nH]c(=S)[nH]c(=O)c2nc1C 17.2%
COc1cc(C(=O)Nc2c(C)cc(C)cc2C)c([N+](=O)[O-])cc1OC -0.83%
O=C(CCc1nnc(CCCCc2ccccc2)o1)N1CCCC(O)C1 (stereo not given) 20%
COc1cc(/C=N/NC(=O)CNc2n[nH]c(=O)[nH]c2=O)ccc1OCc1ccccc1 2.21%
O=C(CNc1n[nH]c(=O)[nH]c1=O)N/N=C/c1ccccc1 -4.54%
COc1ccc(C(CNC(=O)c2ccc(OCC3CCCO3)cc2)N2CCOCC2)cc1 (stereo not given) -4.51%
CCCn1c(NC(=O)CSCC(=O)Nc2cc(C)on2)nc2ccccc21 -0.74%
c1coc(Cn2c(-c3ccco3)nc3ccccc32)c1 6.18%
c1coc(-c2nc3ccccc3s2)c1 1.82%
c1coc(-c2cnc3ccccc3n2)c1 -5.45%
S=c1nc(-c2ccco2)[nH][nH]1 6.53%
COc1ccc2nc3ccccc3nc2c1 0.36%
c1coc(-c2ncc[nH]2)c1 0.85%
COc1ccc2nc3c(nc2c1)CCCC3 -1.28%
CCn1c(-c2ccco2)nc2ccccc21 0.82%
COc1ccc(N(C(=O)c2ccco2)C(C(=O)NC2CCCC2)c2ccco2)cc1OC (stereo not given) 0.94%
COc1ccccc1/C=C/C(=O)OCC(=O)NC(=O)NC1CCCC1 -1.97%
CCn1cc(Cl)c(C(=O)Nc2cccc(C(F)(F)F)c2)n1 -0.07%
CC1(C)CC(NC(=O)COc2ccc([N+](=O)[O-])cc2)CC(C)(C)N1 -0.99%
CC(C(=O)O/N=C(\N)c1cccnc1)c1ccc([N+](=O)[O-])cc1 (stereo not given) -1.85%
COc1cc(/C=C/C(=O)OCC(=O)c2ccc(S(=O)(=O)N3CCCCC3)cc2)cc(OC)c1OC -29.8%
Cc1ccc(OCCSc2nc(NC(C)C)nc(NC(C)C)n2)cc1 -8.83%
CC(C)(C)NC(=O)CN1CCN(C(=O)CCl)CC1 -2.69%
Cc1oc2ccc(O)c(CN3CCOCC3)c2c1C(C)O (stereo not given) -6.07%
COCCN1C(=O)CC(NNC(=O)c2ccc(S(=O)(=O)N3CCCC3)cc2)C1=O (stereo not given) 8%
CCCC(C)NC(=O)c1ccc(-c2ccccc2)cc1 (stereo not given) -5.95%
Nc1nc(-c2ccco2)cs1 -0.78%
Nc1nnc(-c2ccco2)s1 15.6%
CCOC(=O)c1cnc(-n2nc(C)cc2C)[nH]c1=O -8.45%
Cc1sc(-c2ccccn2)nc1OC(=O)c1ccc(Cl)c(Cl)c1 -6.3%
CC1CCCCC1NC(=O)COC(=O)c1ccc2ccccc2n1 (stereo not given) -3.73%
CCc1nc2ccccc2c(C(=O)OCC(=O)NC2CCCC2)c1C 4.22%
O=C(COC(=O)c1c2c(nc3ccccc13)/C(=C/c1cccc([N+](=O)[O-])c1)CCC2)NC1CCS(=O)(=O)C1 (stereo not given) 29.1%
CN1CCc2nc3ccccc3c(C(=O)OCC(=O)N(CCC#N)c3ccccc3)c2C1 -5.14%
CC1CCCCC1NC(=O)COC(=O)c1c2c(nc3ccccc13)/C(=C\c1ccco1)CC2 (stereo not given) 4.28%
CN(CCC#N)C(=O)COC(=O)c1nn(-c2ccccc2)c(=O)c2ccccc12 -3.88%
Cc1ccc(N(Cc2ccccc2)C(=O)c2cccc(S(=O)(=O)N3CC(C)OC(C)C3)c2)cc1 (stereo not given) 5.98%
CCCCc1nnc(NC(=O)Cc2ccc(S(=O)(=O)N3CCOCC3)s2)s1 -4.48%
CCc1ccc(CN(C)C(C)C(=O)NCc2ccccc2)cc1 (stereo not given) -5.54%
CCOC(=O)c1oc2cc(C)cc(C)c2c1C 12.6%
C[C@]1(C(=O)NCCN2CCOCC2)C=C[C@@H](Cc2ccccc2)N1C(=O)c1ccccc1 -2.79%
N#Cc1cnc(N)c(Br)c1 -0.24%
COc1ccc(-n2c(=S)[nH]c3cc(C(=O)NCc4cccnc4)ccc3c2=O)cc1 -1.63%
Fc1cccc(F)c1-n1c(CN2CCOCC2)csc1=S -4.65%
C/C(N)=C(/C#N)C(=O)CSc1nnc(Nc2cccc(C)c2)s1 29.1%
C/C(N)=C(/C#N)C(=O)CSc1nnc(Nc2ccccc2C)s1 5.27%
Cn1c(SCC(=O)NCc2ccc3c(c2)OCO3)nnc1-c1cc2ccccc2cc1O 5.67%
CCNc1nc(NCC)nc(SCC(C)=O)n1 1.47%
O=C(NCc1ccccc1F)c1ccc(S(=O)(=O)NCc2ccco2)cc1 1.91%
O=C(Cc1c[nH]c2ccccc12)NCc1ccco1 -2.84%
NS(=O)(=O)c1ccc(CNC(=O)c2ccc(S(=O)(=O)NCc3ccco3)cc2)cc1 -7.37%
O=C(CCc1c[nH]c2ccccc12)NCc1ccco1 14.9%
O=C(NCCc1ccccc1)c1nc2ncccn2n1 8.66%
COc1ccc(NC(=O)CCNS(=O)(=O)c2cccc3nonc23)cc1Cl 7.84%
COc1ccccc1/C=C(/CC(=O)NCc1ccc(F)cc1)c1nc2ccccc2s1 -7%
COc1ccc(/C=C(/CC(=O)NCc2ccc(Cl)cc2)c2nc3ccccc3s2)cc1 2.71%
COc1ccc(Cl)cc1C(=O)Nc1ccccc1N1CCN(C)CC1 1.41%
COC(=O)/C(=C/c1ccco1)NC(=O)c1ccccc1 11.2%
O=C(Nc1ccc(C(=O)O)cc1)/C(=C\c1ccco1)NC(=O)c1ccccc1 26.2%
Fc1ccc(-c2cc(C(F)(F)F)nc(-n3cccn3)n2)cc1 21.7%
CCc1ccc2[nH]c(=O)c(C(c3nnnn3CCOC)N3CCN(c4ccccc4)CC3)cc2c1 (stereo not given) 9.41% and 22.6%
CCc1ccc2[nH]c(=O)c(C(c3nnnn3CCOC)N3CCN(c4ccc(F)cc4)CC3)cc2c1 (stereo not given) 9.01% and 16.1%
Cc1ccc(SCC(=O)NNC(=O)CCS(=O)(=O)c2ccc(C)cc2)cc1 -4.89%
CCCNC(=O)c1ccccc1C(=O)NCCC -3.84%
CCOCCCNC(=O)c1ccccc1Br 79.3%
Cc1nn(-c2ccccc2)c(C)c1C1C(C#N)=C(N)Oc2n[nH]c(C)c21 (stereo not given) -0.66%
CCCCC(=O)Nc1cccc(-c2csc(-c3ccccc3)n2)c1 -12.6%
O/N=C1\CC(O)Cc2nonc21 (stereo not given) -4.67%
CCCC(c1nnnn1CC(=O)OCC)N(Cc1cc2ccc(C)cc2[nH]c1=O)C1CCCC1 (stereo not given) 4.45% and 9.64%
CCCC(c1nnnn1CC(=O)OCC)N(Cc1cc2c(C)cc(C)cc2[nH]c1=O)C1CCCC1 (stereo not given) 68.5%
O=C(Nc1ncn[nH]1)c1ccccc1O -9.78%
COc1ccc(N2C(=O)C3C4C=CC(C4)C3C2=O)c(OC)c1 (stereo not given) 1.91%
COc1ccc(NC(=O)CN2CCN(c3ccccc3F)CC2)cc1 8.91%
COC(=O)c1ccc(CN(C(=O)N2CCN(C)CC2)S(=O)(=O)c2ccc(C)cc2)cc1 2.32%
CN1CCN(C(=O)CSc2nc(-c3ccco3)cc(C(F)(F)F)n2)CC1 -4.57%
O=C(CSc1nc(-c2ccco2)cc(C(F)(F)F)n1)N1CCCc2ccccc21 -15.3% and -9.35%
O=C(Nc1ccc(F)cc1)C(=O)C1C(=O)Nc2ccccc21 (stereo not given) -6.37%
Cc1ccc(NC(=O)C(=O)NCc2ccc(/C=C(/C#N)C(=O)NCc3cccnc3)o2)cc1 7.86%
CCOC(=O)C1=C(O)/C(=C\c2sccc2C)N=C1C 0.95%
Cc1ccc(NC(=O)C(=O)NCc2ccc(/C=N/NC(=O)c3c(C)nc4ccccn34)o2)cc1 26.2%
O=C(NCc1ccc(/C=c2\sc3n(c2=O)CCN=3)o1)C(=O)Nc1ccccc1 -17%
Cc1ccc(NC(=O)C(=O)NCc2ccc(/C=N/NC(=O)c3c(C)nc4cc(C)ccn34)o2)cc1 19.2%
COC(=O)C1=C(O)/C(=C\c2ccc(OCC(=O)Nc3ccccc3)cc2)N=C1C -9.89%
CCOC(=O)C1=C(O)/C(=C\c2cccs2)N=C1C 15.1%
CCOC(=O)c1ccc(NC(=O)C(=O)NCc2ccc(/C=C(/C#N)C(=O)NCCOC)o2)cc1 -2.3%
